Reference: PubChem BioAssay (NCI)
This is part of a sample that, as a whole, favours compounds with a hit. Of some 79,000 tested, about 15% had one in any assay. The source made the active and inactive calls. Rule as the data show it: active = growth inhibition above about 70%; inactive = the rest.

Tests used:
[1] = NCI Yeast Anticancer Drug Screen. Data for the rad52 strain (AID 147);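 also: 0% = growth of vehicle-treated control cultures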; settings: S. cerevisiae rad52 mutant growth inhibition, active compounds read high
Procedure, shortened: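 Compounds are applied to a genetically defined yeast strain lacking normal DNA damage repair, and inhibition of growth is expressed relative to cultures given vehicle only.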

[2] = NCI Yeast Anticancer Drug Screen. Data for the wt1 strain (AID 149);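 also: 0% = growth of vehicle-treated wt1 cultures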; settings: S. cerevisiae wt1 strain (SPY 50644) growth inhibition, active compounds read high
Procedure, shortened: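 The wt1 strain was treated with compounds, and growth was compared with vehicle-treated cultures to give inhibition.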

[3] = NCI Yeast Anticancer Drug Screen. Data for the rad50 strain (AID 155);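 also: 0% = growth of vehicle-only cultures of the same strain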; settings: S. cerevisiae rad50 strain growth inhibition, active compounds read high
Procedure, shortened: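 Cells are treated with compound, grown, and their growth is then scored against vehicle-only cultures of the same repair-deficient yeast strain.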

[4] = NCI Yeast Anticancer Drug Screen. Data for the mec2-1 strain (AID 157); settings: S. cerevisiae mec2-1 strain, active compounds read high
Procedure, shortened: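 Strain: mec2-1 (DNA repair/cell cycle alteration). Compound exposure, then growth measured; inhibition expressed relative to vehicle.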

[5] = NCI Yeast Anticancer Drug Screen. Data for the rad14 strain (AID 159);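 also: 0% = growth of vehicle-treated control cultures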; settings: S. cerevisiae rad14 strain growth inhibition, active compounds read high
Procedure, shortened: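 Readout: yeast growth inhibition, referenced to vehicle-only cultures. Strain bears a defined alteration in DNA damage repair.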

[6] = NCI Yeast Anticancer Drug Screen. Data for the sgs1 mgt1 strain (AID 161);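 also: 0% = growth of cultures given vehicle only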; settings: S. cerevisiae sgs1 mgt1 strain, active compounds read high
Procedure, shortened: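 Test agents were incubated with a DNA-repair-mutant yeast strain. Growth was then read and compared against vehicle-treated controls.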

[7] = NCI Yeast Anticancer Drug Screen. Data for the CLN2oe strain (AID 163);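 also: 0% = growth of vehicle-only control cultures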; settings: S. cerevisiae CLN2oe strain, active compounds read high
Procedure, shortened: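 Growth of a genetically modified yeast strain is measured after compound exposure and compared with cultures given vehicle alone.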

[8] = NCI Yeast Anticancer Drug Screen. Data for the cln2 rad14 strain (AID 165);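 also: 0% = growth equal to vehicle treated cultures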; settings: S. cerevisiae cln2 rad14 strain, active compounds read high
Procedure, shortened: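 Compounds are applied to the cln2 rad14 yeast strain, and growth is then compared with that of vehicle-treated cultures to give inhibition.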

[9] = NCI Yeast Anticancer Drug Screen. Data for the bub3 strain (AID 167); settings: S. cerevisiae bub3 mutant strain, active compounds read high
Procedure, shortened: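 Part of a panel of yeast mutants defective in DNA damage repair or cell cycle regulation. Each strain is grown with compound, and inhibition is calculated relative to solvent-treated cultures.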

[10] = NCI Yeast Anticancer Drug Screen. Data for the wt2 strain (AID 169);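 also: 0% = growth of vehicle-treated yeast cultures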; settings: S. cerevisiae wt2 strain growth inhibition, active compounds read high
Procedure, shortened: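 This strain belongs to a panel of yeast strains with defined genetic alterations in DNA damage repair or cell cycle control. Compounds are applied, and growth inhibition is measured against vehicle-treated cultures.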

[11] = NCI Yeast Anticancer Drug Screen. Data for the mlh1 strain (AID 171);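 also: 0% = growth of vehicle-treated control cultures of the same strain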; settings: S. cerevisiae mlh1 strain growth inhibition, active compounds read high
Procedure, shortened: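 Growth of the mutant yeast strain after compound exposure, expressed as inhibition relative to vehicle-only controls.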

[12] = NCI Yeast Anticancer Drug Screen. Data for the sgs1 strain (AID 173);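 also: 0% = growth of vehicle-only control cultures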; settings: S. cerevisiae sgs1 mutant, active compounds read high
Procedure, shortened: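 Growth of a yeast strain bearing a defined genetic alteration is measured after compound treatment. Inhibition is expressed relative to vehicle-only controls.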

[13] = NCI Yeast Anticancer Drug Screen. Data for the rad18 strain (AID 177); settings: S. cerevisiae rad18 mutant growth inhibition, active compounds read high
Procedure, shortened: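 Growth of the mutant yeast strain after compound exposure, normalised to vehicle-only cultures.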

[14] = NCI Yeast Anticancer Drug Screen. Data for the rad50EPP+ strain (AID 151);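 also: 0% = growth of vehicle-treated control cultures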; settings: S. cerevisiae rad50 mutant strain, active compounds read high
Procedure, shortened: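 Compounds were applied to the rad50EPP+ yeast strain, which bears a defined DNA repair alteration, and growth inhibition was determined relative to vehicle-treated cultures.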

[15] = NCI Yeast Anticancer Drug Screen. Data for the mgt1 strain (AID 153); settings: S. cerevisiae mgt1 mutant growth inhibition, active compounds read high
Procedure, shortened: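 Strain: mgt1 yeast, one of a set carrying defined DNA damage repair or cell cycle control alterations. Compound-treated growth compared with vehicle.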

[16] = NCI Yeast Anticancer Drug Screen. Data for the mlh1 rad18 strain (AID 175); settings: S. cerevisiae mlh1 rad18 strain growth inhibition, active compounds read high
Procedure, shortened: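 Read-out is yeast growth inhibition, calculated against vehicle-only controls. The compound was applied to a strain engineered with DNA damage repair alterations.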

[17] = at 5.0 µM (retest, dose inferred, filed as 0.5)
[18] = at 50.0 µM (retest, dose inferred, filed as 5.0)

Measured: growth inhibition

NP1(Oc2ccc(F)cc2)=NP(N)(Oc2ccc(F)cc2)=NP(Oc2ccc(F)cc2)(Oc2ccc(F)cc2)=N1 (configuration not stated)
inactive: [1]; at 1.2 µM -1% | [1]; at 3.7 µM 7% | [2]; at 1.2 µM -2% | [2]; at 3.7 µM 0% | [2]; at 11.0 µM 20% | [2]; at 33.0 µM 41% | [2]; at 100.0 µM 48% | [3]; at 1.2 µM 4% | [3]; at 3.7 µM 5% | [3]; [17] 21% | [3]; [18] 64% | [4]; at 1.2 µM 1% | [4]; at 3.7 µM 3% | [4]; [17] 12% | [4]; at 11.0 µM 26% | [4]; at 33.0 µM 28% | [4]; [18] 19% | [5]; at 1.2 µM -2% | [5]; at 3.7 µM 1% | [5]; at 11.0 µM 6% | [5]; at 33.0 µM 15% | [6]; [17] 1% | [6]; [18] 28% | [7]; at 1.2 µM 0% | [7]; at 3.7 µM -3% | [7]; at 11.0 µM 17% | [7]; at 33.0 µM 53% | [8]; [17] 5% | [8]; [18] 54% | [9]; at 1.2 µM 1% | [9]; at 3.7 µM -1% | [9]; [17] 8% | [9]; at 11.0 µM 53% | [9]; at 33.0 µM 23% | [9]; [18] 35% | [10]; at 1.2 µM 0% | [10]; at 3.7 µM 7% | [10]; at 11.0 µM -1% | [10]; at 33.0 µM 22% | [10]; at 100.0 µM 50% | [11]; at 1.2 µM 0% | [11]; at 3.7 µM -2% | [11]; at 11.0 µM 1% | [11]; at 33.0 µM 15% | [12]; at 1.2 µM -3% | [12]; at 3.7 µM 0% | [12]; at 11.0 µM 12% | [12]; at 33.0 µM 51% | [13]; at 1.2 µM -1% | [13]; at 3.7 µM 14% | [13]; at 11.0 µM 63%
active: [1]; at 11.0 µM 74% | [1]; at 33.0 µM 71% | [1]; at 100.0 µM 96% | [3]; at 11.0 µM 95% | [3]; at 33.0 µM 96% | [3]; at 50.0 µM 94.8% | [3]; at 100.0 µM 96% | [4]; at 50.0 µM 84.7% | [4]; at 100.0 µM 94% | [5]; at 100.0 µM 88% | [6]; at 50.0 µM 97.9% | [7]; at 100.0 µM 94% | [8]; at 50.0 µM 97% | [9]; at 50.0 µM 87.5% | [9]; at 100.0 µM 96% | [11]; at 100.0 µM 84% | [12]; at 100.0 µM 95% | [13]; at 33.0 µM 83% | [13]; at 100.0 µM 97%

NC(N)=NCCCS(=O)(=O)Nc1ccc(Nc2c3ccccc3nc3cc([N+](=O)[O-])ccc23)cc1
inactive: [2]; at 1.2 µM -20% | [2]; at 3.7 µM -18% | [2]; at 11.0 µM -26% | [2]; at 33.0 µM -15% | [2]; at 100.0 µM 42% | [14]; at 1.2 µM -21% | [14]; at 3.7 µM -11% | [14]; at 11.0 µM 17% | [14]; at 33.0 µM 44% | [14]; at 100.0 µM 68% | [15]; at 1.2 µM -24% | [15]; at 3.7 µM -29% | [15]; at 11.0 µM -10% | [15]; at 33.0 µM 18% | [15]; at 100.0 µM 65% | [3]; at 1.2 µM -4% | [3]; at 3.7 µM -4% | [3]; [17] 23% | [3]; at 11.0 µM 44% | [4]; at 1.2 µM -37% | [4]; at 3.7 µM -32% | [4]; [17] -22% | [4]; at 11.0 µM -26% | [4]; at 33.0 µM 11% | [4]; at 50.0 µM 60% | [6]; [17] 20% | [6]; at 50.0 µM 63.1% | [7]; at 1.2 µM -65% | [7]; at 3.7 µM -47% | [7]; at 11.0 µM -51% | [7]; at 33.0 µM -11% | [7]; at 100.0 µM 49% | [8]; [17] -18% | [8]; [18] 66% | [8]; at 50.0 µM 47.4% | [9]; at 1.2 µM 0% | [9]; at 3.7 µM 0% | [9]; [17] 11% | [9]; at 11.0 µM -10% | [9]; at 33.0 µM 3% | [9]; at 50.0 µM 57.8% | [10]; at 1.2 µM -49% | [10]; at 3.7 µM -58% | [10]; at 11.0 µM -77% | [10]; at 33.0 µM 23% | [10]; at 100.0 µM 50% | [11]; at 1.2 µM -20% | [11]; at 3.7 µM -10% | [11]; at 11.0 µM 3% | [11]; at 33.0 µM 32% | [12]; at 1.2 µM 29% | [12]; at 3.7 µM 1% | [12]; at 11.0 µM -13% | [12]; at 33.0 µM 23% | [12]; at 100.0 µM 69% | [16]; [17] -8% | [13]; at 1.2 µM -28% | [13]; at 3.7 µM -39% | [13]; at 11.0 µM -41% | [13]; at 33.0 µM -13%
active: [3]; at 33.0 µM 83% | [3]; [18] 88% | [3]; at 50.0 µM 72.9% | [3]; at 100.0 µM 89% | [4]; [18] 74% | [4]; at 100.0 µM 70% | [6]; [18] 83% | [9]; [18] 70% | [9]; at 100.0 µM 74% | [11]; at 100.0 µM 81% | [16]; [18] 83% | [13]; at 100.0 µM 74%

Cc1ccc(Nc2n[nH]c(=S)s2)cc1
active: [15]; at 100.0 µM 94% | [3]; at 33.0 µM 72% | [3]; [18] 80% | [3]; at 50.0 µM 87% | [3]; at 100.0 µM 93% | [4]; at 50.0 µM 86% | [4]; at 100.0 µM 93% | [5]; at 33.0 µM 81%
inactive: [14]; at 1.2 µM -13% | [14]; at 3.7 µM -10% | [14]; at 11.0 µM -11% | [14]; at 33.0 µM 6% | [14]; at 100.0 µM 68% | [15]; at 1.2 µM -6% | [15]; at 3.7 µM -5% | [15]; at 11.0 µM -3% | [15]; at 33.0 µM 65% | [3]; at 1.2 µM 5% | [3]; at 3.7 µM -1% | [3]; [17] 44% | [3]; at 11.0 µM 0% | [4]; at 1.2 µM -13% | [4]; at 3.7 µM -29% | [4]; [17] 39% | [4]; at 11.0 µM -27% | [4]; at 33.0 µM 13% | [4]; [18] 55% | [5]; at 1.2 µM -14% | [5]; at 3.7 µM -28% | [5]; at 11.0 µM -11%
